This is a sample that favours compounds with a hit; in the whole collection about 1.1% have one here.
FBPA Giardia inh: qHTS Assay for Inhibitors of Fructose-1,6-bisphosphate Aldolase from Giardia Lamblia; AID 2451, 2010; Potency, µM (titrated, usually from 59.6 µM), for the others: top-dose activity, negative = inhibition, most hits filed as inhibitors; hit rate 0.71% among 290,000; purified Giardia FBPA; note: potency is the fitted concentration of half-maximal effect; % is set by controls: 0 for no effect and ±100 for the full control effect; nearly all actives have a fitted effect of over 55% in size
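Giardia FBPA (40 nM reagent) was preincubated 10 min at RT with compound (up to 57.5 uM final), then substrate plus GAPDH/TPI/NAD/arsenate coupling system with diaphorase/resazurin was added; resorufin fluorescence (525/598 nm) was read after 20 min.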
SARS PLpro yeast-1: qHTS of Yeast-based Assay for SARS-CoV PLP | Potency, µM (top dose mostly 32.9 µM), inactives show at the top dose activity, positive = growth rescue, most hits filed as activators | hit rate 0.19% among 330,000 | S. cerevisiae expressing SARS-CoV PLpro, growth rescue | AID 485353, 2010; calls by dose curve; note: potency is the fitted concentration of half-maximal effect; 0% is about no effect; nearly all actives have a fitted effect of over 55% in size
Tb PYK inh: qHTS of Trypanosoma Brucei Inhibitors; AID 624173, 2012; Potency, µM (series often up to 76.8 µM), for inactives: at the top dose activity, negative = inhibition, usual class: inhibitors; TbPYK enzyme, Kinase-Glo Plus ATP luminescence, 45 min; hit rate 0.12% among 410,000; note: potency is the fitted concentration of half-maximal effect; % is set by controls: 0 for no effect and ±100 for the full control effect; nearly all actives have a fitted effect of over 50% in size
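Screened from lowest to highest concentration, compounds were pinned into TbPYK/substrate mixtures, and ADP (130 uM final) was added. Plates sat at room temperature for 45 min prior to Kinase-Glo Plus detection by luminescence.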
RE007 growth inh: qHTS Assay for Inhibitors of the HIV-1 protein Vpr | S. pombe RE007 Vpr strain, BacTiter-Glo ATP luminescence, 24 h | Potency, µM (titrated, usually from 92.2 µM), for the others: at the top dose activity change, negative = less growth, hits mostly inhibitors | hit rate 0.21% among 360,000; active = well fitted falling curve with a large enough effect; inconclusive = small, poorly fitted or top-dose-only effect; inactive = no such curve, though single readings can be large or run the other way; note: potency is the fitted concentration of half-maximal effect; % is set by controls: 0 for no effect and ±100 for the full control effect; nearly all actives have a fitted effect of over 50% in size
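Fission yeast strain RE007, carrying one chromosomally integrated HIV-1 vpr copy, was seeded at OD 0.01 in PMG+AL medium with 23 nL pinned compound. After 24 h at 30 °C and 99% humidity, viability was read by BacTiter-Glo luminescence.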
LmPK inhibitor: qHTS Assay for Inhibitors of Leishmania Mexicana Pyruvate Kinase (LmPK); purified LmPK, Kinase-Glo ATP luminescence, 1 h; hit rate 0.37% among 290,000; Q27686; Potency, µM (series often up to 57.5 µM), for the others: top-dose activity change, negative = inhibition, most hits filed as inhibitors; AID 1721, 2009; note: potency is the fitted concentration of half-maximal effect; % is set by controls: 0 for no effect and ±100 for the full control effect
Target sequence (Q27686 whole entry, looked up): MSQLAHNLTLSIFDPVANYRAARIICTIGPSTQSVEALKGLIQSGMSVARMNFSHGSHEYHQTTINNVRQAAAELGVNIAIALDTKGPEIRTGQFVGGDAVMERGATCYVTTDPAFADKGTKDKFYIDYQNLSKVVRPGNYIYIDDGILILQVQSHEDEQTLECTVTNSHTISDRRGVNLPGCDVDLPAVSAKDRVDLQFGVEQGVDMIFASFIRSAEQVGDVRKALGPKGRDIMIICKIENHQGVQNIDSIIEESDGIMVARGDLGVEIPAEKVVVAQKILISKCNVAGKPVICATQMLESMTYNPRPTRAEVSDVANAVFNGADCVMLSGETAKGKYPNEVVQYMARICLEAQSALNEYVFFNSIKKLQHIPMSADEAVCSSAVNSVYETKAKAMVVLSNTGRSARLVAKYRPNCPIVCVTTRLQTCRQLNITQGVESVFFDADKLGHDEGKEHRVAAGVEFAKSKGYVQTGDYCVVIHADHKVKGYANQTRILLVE
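ATP generated from ADP (0.1 mM) and PEP (0.5 mM) by 0.1 nM LmPK over 1 h at room temperature (pH 7.2 imidazole buffer) was detected by coupled luciferase luminescence. Values were normalized to uninhibited and no-enzyme wells.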
SARS PLpro yeast-2: qHTS of Yeast-based Assay for SARS-CoV PLP: Hit Validation; yeast expressing SARS-CoV PLpro, growth phenotype rescue; AID 652038, 2013; hit rate 19% among 1,000; calls only; shares compounds with SARS PLpro yeast-1; call rule not given here
Starred values were filed as active, the others as inactive. Unless noted, calls come from the whole dose curve; as a rule, active = well fitted curve in the direction sought with a large enough effect; inconclusive = small, poorly fitted or top-dose-only effect, or another doubt; inactive = no such curve, though single readings can be large; an effect the other way counts as inactive or inconclusive.

`CCOCCCNC(=O)/C(C#N)=C/c1ccc(-c2ccc(S(=O)(=O)N3CCOCC3)cc2)o1` gave FBPA Giardia inh -11%, SARS PLpro yeast-1 -2%, Tb PYK inh 4% and LmPK inhibitor 0%.
`CCc1nnc(NC(=O)c2ccc(S(=O)(=O)N(CC(C)C)CC(C)C)cc2)o1` gave FBPA Giardia inh inconclusive, SARS PLpro yeast-1 inconclusive, Tb PYK inh -5%, RE007 growth inh -2%, LmPK inhibitor 1% and SARS PLpro yeast-2 active.
`CCn1c(C(=O)N2CCCC(C(=O)NCCCc3ccccc3)C2)cc2sccc21` (stereo unspecified) gave FBPA Giardia inh 19%, SARS PLpro yeast-1 22%, Tb PYK inh -16%, RE007 growth inh -6% and LmPK inhibitor 4%.
Cc1ccc(O)c(N=NC2=C(O)CC(C)(C)CC2=O)c1 was read as FBPA Giardia inh -29%, SARS PLpro yeast-1 18µM*, Tb PYK inh 9%, RE007 growth inh -5%, LmPK inhibitor -9% and SARS PLpro yeast-2 active.
Screening c1ccc(-c2nc(-c3ccccn3)nc(-c3ccccn3)n2)nc1 returned FBPA Giardia inh inconclusive, SARS PLpro yeast-1 1%, Tb PYK inh -2%, RE007 growth inh 2% and LmPK inhibitor 1%.
`Cc1ccc(NC(=O)C2CCCCC2)cc1C` gave SARS PLpro yeast-1 5%, Tb PYK inh 3% and RE007 growth inh -20%.
Screening Cc1cccc(C)c1NC(=S)NN1CCN(C)CC1 returned FBPA Giardia inh -5%, SARS PLpro yeast-1 inconclusive, Tb PYK inh -2%, RE007 growth inh -4%, LmPK inhibitor -6% and SARS PLpro yeast-2 active.
CCOc1ccc(S(=O)(=O)NCCc2c(C)[nH]c3c(Cl)cccc23)cc1C was read as Tb PYK inh 3%.
Screening COc1ccc(Cn2ccc3nc(C)c(C(=O)N4CCN(c5ccc(F)cc5)CC4)cc3c2=O)cc1 returned Tb PYK inh -1%.
Screening O=C(COC(=O)/C=C/c1cccs1)Nc1nc(-c2ccccc2)cs1 returned FBPA Giardia inh 0%, SARS PLpro yeast-1 14µM*, Tb PYK inh 6%, RE007 growth inh 10%, LmPK inhibitor -2% and SARS PLpro yeast-2 active.
Screening CC1CCCCN1C(=S)Nc1ccc(OC(F)F)cc1 (stereo unspecified) returned FBPA Giardia inh -2%, SARS PLpro yeast-1 -3%, Tb PYK inh -13%, RE007 growth inh 5% and LmPK inhibitor -3%.
For O=C(Cc1ccccc1)NC1CC(=O)N(c2ccccc2)C1 (stereo unspecified) the results were Tb PYK inh -5%.
Screening COc1cc(/C=C/c2nc(C#N)c(N3CCC(C)CC3)o2)cc(OC)c1OC returned Tb PYK inh 1%.
For O=C1/C(=C\c2ccco2)SC(=S)N1c1ccc(O)cc1 the results were FBPA Giardia inh inconclusive, Tb PYK inh -1%, RE007 growth inh inconclusive, LmPK inhibitor 0% and SARS PLpro yeast-2 inactive.
`Cc1sc2ncnc(N/N=C/c3ccccc3O)c2c1C` gave FBPA Giardia inh inconclusive, SARS PLpro yeast-1 1.1µM*, Tb PYK inh 3%, RE007 growth inh -50%, LmPK inhibitor 1% and SARS PLpro yeast-2 inconclusive.
For COCCn1c(-c2ccccc2)c(C)n2c3c(=O)n(C)c(=O)n(C)c3nc12 the results were Tb PYK inh 1%.
`Cc1nnc(N/N=C/c2ccccc2F)n1N` gave FBPA Giardia inh inconclusive, SARS PLpro yeast-1 -5%, Tb PYK inh -3%, RE007 growth inh 4% and LmPK inhibitor 2%.
Screening Cc1cccc(OCCNc2cc(N3CCN(CCO)CC3)ccc2[N+](=O)[O-])c1 returned FBPA Giardia inh -20%, SARS PLpro yeast-1 13µM*, Tb PYK inh 4%, RE007 growth inh 4%, LmPK inhibitor 3% and SARS PLpro yeast-2 inactive.
Screening Nc1ccc2nc(-c3ccc(O)cc3)sc2c1 returned Tb PYK inh -21%.
`COC(=O)c1sc(NC(=S)NC(=O)c2ccccc2)nc1C` gave FBPA Giardia inh -18%, SARS PLpro yeast-1 inconclusive, Tb PYK inh -12%, RE007 growth inh inconclusive and LmPK inhibitor -4%.
Screening O=C(Cn1cnnn1)N[C@@H]1C(=O)N2C(C(=O)O)=C(CSc3nncs3)CS[C@H]12 returned Tb PYK inh -14%.
Screening CCc1ccc(OCC(=O)NNC(=O)c2cnccn2)c(Br)c1 returned SARS PLpro yeast-1 inconclusive, Tb PYK inh -5%, RE007 growth inh -26% and LmPK inhibitor -6%.
Screening CC(OC(=O)c1cccc(-n2cnnn2)c1)C(=O)c1ccccc1 (stereo unspecified) returned SARS PLpro yeast-1 inconclusive, Tb PYK inh -7%, RE007 growth inh 5% and SARS PLpro yeast-2 inactive.
For COc1ccc(C)cc1NC(=O)c1cc2c(s1)-c1ccccc1SC2 the results were Tb PYK inh 15%.
For O=C1C=CC(=O)N1Nc1ccc(Br)cc1 the results were FBPA Giardia inh 5%, SARS PLpro yeast-1 inconclusive, Tb PYK inh 11%, RE007 growth inh -9%, LmPK inhibitor 1% and SARS PLpro yeast-2 inactive.
Screening O=C(COc1ccc(Br)cc1)Nc1ccc(C(=O)OC2CCCCC2)cc1 returned Tb PYK inh 2%.
Screening CN1CCN(C(=O)c2ccc3c(c2)N(Cc2ccc(C(F)(F)F)cc2)C(=O)c2ccccc2S3)CC1 returned Tb PYK inh 1%.
`CCSCCOC(=O)C1=C(C)NC(=O)NC1c1cc(OC)ccc1OC` (stereo unspecified) gave FBPA Giardia inh 7%, SARS PLpro yeast-1 inconclusive, Tb PYK inh 5%, RE007 growth inh -15%, LmPK inhibitor 2% and SARS PLpro yeast-2 inactive.

Screening data from PubChem.
